# Data reported in PubChem BioAssay.
# Calls of active or inactive are those of the source.
# Legend:
# [1] = target: Albumin (Bos taurus) (UniProt P02769); assay: compounds binding labelled BSA control protein – biochemical, small-molecule microarray, Alexa647 label, 635/667 nm fluorescence, artefact control for SMM control protein annotation, profiling panel (AID 1118); conditions: BSA-A647 binding, fluorescence 635 nm, higher = more signal;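 also: score merges 667 nm emission intensity and signal-to-noise per printed compound spot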
# Albumin (Bos taurus), sequence (P02769 whole entry, looked up): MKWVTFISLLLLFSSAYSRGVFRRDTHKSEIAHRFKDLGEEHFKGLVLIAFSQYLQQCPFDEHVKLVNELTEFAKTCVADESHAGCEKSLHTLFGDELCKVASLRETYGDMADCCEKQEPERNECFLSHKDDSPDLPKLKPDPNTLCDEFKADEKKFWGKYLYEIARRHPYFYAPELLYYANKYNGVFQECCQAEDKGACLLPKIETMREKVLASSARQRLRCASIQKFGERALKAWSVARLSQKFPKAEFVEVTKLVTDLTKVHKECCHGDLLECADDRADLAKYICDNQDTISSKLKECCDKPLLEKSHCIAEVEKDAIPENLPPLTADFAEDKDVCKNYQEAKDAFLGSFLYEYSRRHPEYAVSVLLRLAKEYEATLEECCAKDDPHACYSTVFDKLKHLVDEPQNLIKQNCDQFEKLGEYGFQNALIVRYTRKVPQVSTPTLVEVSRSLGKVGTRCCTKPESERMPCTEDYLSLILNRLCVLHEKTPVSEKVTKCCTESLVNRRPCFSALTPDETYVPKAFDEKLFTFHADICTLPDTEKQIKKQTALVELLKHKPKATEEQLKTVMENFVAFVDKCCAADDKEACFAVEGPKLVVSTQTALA
# [2] = probe aXIP binding to arrayed compounds – biochemical, NeuroSMM set, 635/667 nm fluorescence, primary screen (AID 1119); conditions: small-molecule microarray, higher = more signal, called active from +8 up or from −8 down;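 also: probe is the protein aXip251-270 applied at 1 µg/mL to compound-printed slides; binding of probe to printed compounds measured as 667 nm fluorescence plus signal to noise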
# [3] = probe aNOTCH3 binding on compound microarray – biochemical, small-molecule microarray, 635/667 nm fluorescence, primary screen (AID 1120); conditions: higher = more signal;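 also: probe is a biotin-tagged antibody raised against NOTCH3 rather than NOTCH3 protein; score merges spot fluorescence near 667 nm with spot signal to noise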
# [4] = probe aNOTCH2 binding on compound microarray – biochemical, small-molecule microarray, 635/667 nm fluorescence, primary screen (AID 1121); conditions: higher = more signal;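 also: score merges feature fluorescence read at 667 nm with its signal to noise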
# [5] = target: Carbonic anhydrase 2 (Homo sapiens) (UniProt P00918); assay: compounds binding carbonic anhydrase 2 – biochemical, small-molecule microarray, Alexa647-labelled CAII, profiling panel (AID 1122); conditions: CAII-A647 binding fluorescence, higher = more signal
# [6] = COS7 lysate on small-molecule microarray, probe aHis, 635 nm (AID 1123); conditions: COS7 cell lysate, fluorescence, higher = more signal;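 also: z-score combines 667nm fluorescence intensity with signal-to-noise per printed compound spot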
# [7] = probe aLAP1 signal on lysate-treated microarray – cell lysate, small-molecule microarray, COS7 lysate, primary screen (AID 1124); conditions: probe aLAP1, fluorescence, higher = more signal;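 also: lysate comes from COS7 cells expressing LAP1 and is applied at 0.3 µg/mL; score merges spot fluorescence near 667 nm with signal-to-noise over triplicate slides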
# [8] = tested on: Sam68 (KHDRBS1); assay: compounds binding KHDRBS1 protein – biochemical, small-molecule microarray, 635 nm fluorescence, primary screen (AID 1125); conditions: higher = more signal;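 also: score merges 667 nm channel intensity with signal to noise over triplicate slides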
# [9] = tested on: Chordin-like protein 2 (CHRDL2); assay: compounds binding chordin-like 2 – biochemical, small-molecule microarray, 635 nm fluorescence, primary screen (AID 1126); conditions: fluorescence 635 nm, higher = more signal;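 also: printed compound slides probed with Chrdl2 protein at 4 µg/mL for 1 h at 4 C; score merges 667 nm emission intensity with signal to noise over three replicate slides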
# [10] = target: Concanavalin-A (Canavalia ensiformis) (UniProt P02866); assay: compounds binding concanavalin A lectin – biochemical, small-molecule microarray, Alexa647 label, 635 nm, artefact control for SMM control protein annotation, primary screen (AID 1127); conditions: ConA-A647 binding fluorescence, higher = more signal;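 also: z combines 667 nm emission intensity with signal-to-noise across three replicate slides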
# Concanavalin-A (Canavalia ensiformis), sequence (P02866 whole entry, looked up): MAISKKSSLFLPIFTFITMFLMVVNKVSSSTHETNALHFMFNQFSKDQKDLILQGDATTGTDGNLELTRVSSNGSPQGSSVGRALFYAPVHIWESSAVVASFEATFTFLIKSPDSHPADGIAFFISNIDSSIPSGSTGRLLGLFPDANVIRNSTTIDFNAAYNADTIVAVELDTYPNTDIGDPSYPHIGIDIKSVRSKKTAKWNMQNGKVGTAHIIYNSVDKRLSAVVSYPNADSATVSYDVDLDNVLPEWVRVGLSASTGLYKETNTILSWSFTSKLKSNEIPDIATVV
# [11] = compounds binding Alexa647 anti-His antibody – biochemical, small-molecule microarray, 635 nm fluorescence, artefact control for SMM control protein annotation, primary screen (AID 1128); conditions: higher = more signal;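 also: score merges feature fluorescence with signal-to-noise for each printed compound spot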
# [12] = tested on: Human papillomavirus type 1a E7 protein (residues 1-88); assay: HPV1a E7 small-molecule binders, primary screen, biochemical, small-molecule microarray, residues 1-88, 635 nm (AID 1129); conditions: small-molecule microarray binding, fluorescence 635 nm; higher = more signal
# [13] = target: Focal adhesion kinase 1 (Homo sapiens) (UniProt Q05397); assay: PTK2 protein binding on printed compound slides – biochemical, small-molecule microarray, 635/667 nm fluorescence, BSA, DTT, primary screen (AID 1130); conditions: 635 nm fluorescence, higher = more signal;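 also: composite of spot emission at 667 nm and signal to noise over triplicate slides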
# Focal adhesion kinase 1 (Homo sapiens), sequence (Q05397 whole entry, looked up): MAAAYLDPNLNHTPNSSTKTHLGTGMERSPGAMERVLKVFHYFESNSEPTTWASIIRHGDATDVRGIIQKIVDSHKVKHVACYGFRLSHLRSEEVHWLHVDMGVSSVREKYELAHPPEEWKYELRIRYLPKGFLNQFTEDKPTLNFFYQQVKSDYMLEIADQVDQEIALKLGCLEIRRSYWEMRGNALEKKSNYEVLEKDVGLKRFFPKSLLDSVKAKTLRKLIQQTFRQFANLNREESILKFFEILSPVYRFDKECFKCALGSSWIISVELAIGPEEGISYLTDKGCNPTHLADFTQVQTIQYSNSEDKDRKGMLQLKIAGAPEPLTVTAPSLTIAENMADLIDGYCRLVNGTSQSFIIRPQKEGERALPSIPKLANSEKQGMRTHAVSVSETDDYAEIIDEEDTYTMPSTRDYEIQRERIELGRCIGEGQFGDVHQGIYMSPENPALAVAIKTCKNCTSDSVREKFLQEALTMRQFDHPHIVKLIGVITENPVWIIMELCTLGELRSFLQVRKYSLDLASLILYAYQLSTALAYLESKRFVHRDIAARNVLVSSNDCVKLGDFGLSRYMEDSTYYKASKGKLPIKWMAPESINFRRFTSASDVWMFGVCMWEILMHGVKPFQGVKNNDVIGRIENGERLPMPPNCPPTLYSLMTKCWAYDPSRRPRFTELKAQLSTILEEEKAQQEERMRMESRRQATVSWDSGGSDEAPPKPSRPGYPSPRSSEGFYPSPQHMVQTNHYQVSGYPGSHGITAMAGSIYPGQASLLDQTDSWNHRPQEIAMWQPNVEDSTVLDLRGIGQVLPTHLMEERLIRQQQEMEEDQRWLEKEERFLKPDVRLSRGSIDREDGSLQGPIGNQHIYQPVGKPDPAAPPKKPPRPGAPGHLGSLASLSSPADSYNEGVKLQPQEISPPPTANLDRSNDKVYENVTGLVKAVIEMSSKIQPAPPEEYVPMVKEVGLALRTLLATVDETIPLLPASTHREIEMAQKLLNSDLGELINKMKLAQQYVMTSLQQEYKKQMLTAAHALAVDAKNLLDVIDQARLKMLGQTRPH
# [14] = tested on: Fibrinogen (Alexa647-labelled); assay: Alexa647-fibrinogen binding to printed small molecules – biochemical, small-molecule microarray, 635/667 nm fluorescence, artefact control for SMM control-protein annotation, profiling panel (AID 1131); conditions: fibrinogen-A647 binding fluorescence, higher = more signal;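 also: z-score merges 667 nm fluorescence with per-spot signal-to-noise over triplicate slides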
# [15] = target: Follistatin (Homo sapiens) (UniProt P19883); assay: FST protein binding to printed compounds – biochemical, small-molecule microarray, 635/667 nm fluorescence, primary screen (AID 1132); conditions: 635 nm fluorescence, higher = more signal
# Follistatin (Homo sapiens), sequence (P19883 whole entry, looked up): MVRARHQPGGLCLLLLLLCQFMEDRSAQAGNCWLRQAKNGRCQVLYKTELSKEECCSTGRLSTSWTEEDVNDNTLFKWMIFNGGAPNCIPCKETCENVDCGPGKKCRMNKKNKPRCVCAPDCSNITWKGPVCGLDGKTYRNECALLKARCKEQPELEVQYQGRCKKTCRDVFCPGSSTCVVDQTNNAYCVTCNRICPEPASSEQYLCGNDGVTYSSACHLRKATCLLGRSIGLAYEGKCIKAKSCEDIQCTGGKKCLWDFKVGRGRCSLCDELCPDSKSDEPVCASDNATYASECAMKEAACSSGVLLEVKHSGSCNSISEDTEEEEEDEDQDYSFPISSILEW
# [16] = target: Fibroblast growth factor 2 (Homo sapiens) (UniProt P09038); assay: basic fibroblast growth factor binding to printed compounds – biochemical, small-molecule microarray, 635/667 nm fluorescence, primary screen (AID 1133); conditions: FGF2, fluorescence 635/667, higher = more signal
# Fibroblast growth factor 2 (Homo sapiens), sequence (P09038 whole entry, looked up): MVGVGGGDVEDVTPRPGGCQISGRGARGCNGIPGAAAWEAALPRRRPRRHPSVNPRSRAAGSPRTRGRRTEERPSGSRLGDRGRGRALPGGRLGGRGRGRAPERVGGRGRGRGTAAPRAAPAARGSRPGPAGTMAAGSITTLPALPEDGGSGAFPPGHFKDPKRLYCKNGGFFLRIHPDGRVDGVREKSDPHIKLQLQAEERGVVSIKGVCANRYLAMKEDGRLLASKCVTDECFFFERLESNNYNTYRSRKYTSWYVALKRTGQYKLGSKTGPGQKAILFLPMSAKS
# [17] = JC-1 mitochondrial potential readout, lung cancer cells – cell-based, A549, JC-1 fluorescence, basal, 24 h, 100 nL, profiling panel (AID 1138); conditions: higher = more signal;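 also: A549 lung adenocarcinoma cells under basal conditions with no added stimulus; test concentration not given here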
# [18] = tested on: Lefty1; assay: Lefty1 protein binding to printed compounds – biochemical, small-molecule microarray, 635/667 nm fluorescence, primary screen (AID 1139); conditions: fluorescence 635/667, higher = more signal
# [19] = tested on: wheat germ agglutinin (Triticum aestivum), Alexa647-labelled; assay: Alexa647-WGA lectin binding to printed small molecules – biochemical, small-molecule microarray, 635/667 nm fluorescence, artefact control for SMM control-protein annotation, profiling panel (AID 1140); conditions: WGA-A647 binding, 635 nm fluorescence, higher = more signal;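 also: score merges 667 nm feature emission with signal to noise over triplicate slides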
# [20] = target: Luciferin 4-monooxygenase (Photinus pyralis) (UniProt P08659); assay: inhibition of purified Photinus pyralis luciferase – biochemical, luminescence, purified enzyme, 2006 set, primary screen (AID 1141); conditions: purified firefly luciferase, SteadyGlo luminescence, 30 min; higher = more signal, called active from +8 up or from −8 down;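 also: cell-free assay with purified firefly luciferase at 100 ng per well in PBS; test concentration not given here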
# Luciferin 4-monooxygenase (Photinus pyralis), sequence (P08659 whole entry, looked up): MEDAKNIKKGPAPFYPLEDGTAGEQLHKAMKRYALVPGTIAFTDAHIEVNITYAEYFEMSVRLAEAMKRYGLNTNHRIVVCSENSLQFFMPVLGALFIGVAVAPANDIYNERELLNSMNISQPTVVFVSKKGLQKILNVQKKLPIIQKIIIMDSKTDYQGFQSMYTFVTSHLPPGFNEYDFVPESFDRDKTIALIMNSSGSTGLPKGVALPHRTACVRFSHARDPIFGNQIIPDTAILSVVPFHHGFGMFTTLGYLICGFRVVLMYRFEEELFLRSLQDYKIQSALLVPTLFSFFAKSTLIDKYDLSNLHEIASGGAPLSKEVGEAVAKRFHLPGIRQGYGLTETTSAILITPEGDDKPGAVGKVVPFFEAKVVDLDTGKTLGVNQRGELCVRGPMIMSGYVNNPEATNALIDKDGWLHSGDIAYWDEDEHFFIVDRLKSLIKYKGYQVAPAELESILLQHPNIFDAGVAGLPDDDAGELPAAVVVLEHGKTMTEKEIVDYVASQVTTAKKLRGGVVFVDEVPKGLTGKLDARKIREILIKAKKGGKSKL
Compound,composite z-score [1],composite Z-score [2],composite z-score [3],composite z-score [4],composite z-score [5],composite z-score [6],composite z-score [7],composite z-score [8],composite z-score [9],composite z-score [10],composite z-score [11],composite z-score [12],composite z-score [13],composite z-score [14],composite z-score [15],composite z-score [16],z-score [17],composite z-score [18],composite z-score [19],z-score [20]
COC(=O)C1(Cc2ccccc2)C=C2C(=C(C)C(=O)C2C)CN1 (stereo not given),-0.0396,0.877 (inactive),0.0203,0.197,0.742,2.62,0.578,-0.674,0.46,-0.634,1.21,0.732,0.296,0.775,0.714,-0.298,1.47,-0.104,0.622,-0.112 (inactive)
COC(=O)[C@@]1(Cc2ccc(F)cc2)[C@H]2c3cc(C(=O)N4CCCC4)n(Cc4ccccn4)c3C[C@H]2CN1C(=O)c1ccccc1,0.0228,-0.104 (inactive),0.547,0.417,0.482,2.95,0.382,1.17,-0.22,0.627,1.58,1.25,1.01,0.903,0.37,-0.453,-0.0238,-0.2,-0.128,1.1 (inactive)
COCCOC(=O)N1C(=O)[C@@]2(c3cc(C#CCCO)ccc31)[C@H](C(N)=O)[C@H]1C(=O)O[C@H](c3ccccc3)[C@H](c3ccccc3)N1[C@@H]2c1ccccc1OCCO,0.69,0.689 (inactive),0.0727,-0.14,0.552,1.54,0.45,1.3,-0.0675,1.14,3.07,1.21,0.425,0.897,1.19,0.516,-0.256,0.673,0.713,-0.683 (inactive)
COC(=O)[C@@]1(Cc2ccc(OC)cc2)[C@H]2c3cc(C(=O)N4CCCC4)n(CCn4cc([N+](=O)[O-])nc4C)c3C[C@H]2CN1C(=O)c1ccccc1,1.05,0.146 (inactive),1.67,1,0.62,3.37,0.913,0.654,0.406,0.716,3.4,1.2,1.07,1,0.116,-0.322,1.33,-0.19,0.907,1.22 (inactive)
COC(=O)[C@@]1(Cc2ccccc2)N=C(c2ccc(OCCCO)cc2)O[C@H]1c1ccccc1CN=[N+]=[N-],-0.158,0.282 (inactive),0.0655,-0.12,0.6,2.02,-0.415,1.2,-0.111,0.505,1.91,0.997,0.291,0.447,1.33,1.02,-1.07,0.434,0.0777,-2.05 (inactive)
